# Where “and” joins values, the source holds several entries; their conditions need not be identical. Identical values can stand only once. Out of some 360,000 compounds screened, about 1,400 (0.39%) were called active.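 The calls were made as follows: active = activation above its plate's cutoff, the mean activation of sample wells plus 3 SD; inactive = the rest.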 Shown is part of a subset that was picked to be rich in actives.
# Target: Muscarinic acetylcholine receptor M4 (Homo sapiens) (UniProt P08173)
# Sequence (P08173 whole entry, looked up): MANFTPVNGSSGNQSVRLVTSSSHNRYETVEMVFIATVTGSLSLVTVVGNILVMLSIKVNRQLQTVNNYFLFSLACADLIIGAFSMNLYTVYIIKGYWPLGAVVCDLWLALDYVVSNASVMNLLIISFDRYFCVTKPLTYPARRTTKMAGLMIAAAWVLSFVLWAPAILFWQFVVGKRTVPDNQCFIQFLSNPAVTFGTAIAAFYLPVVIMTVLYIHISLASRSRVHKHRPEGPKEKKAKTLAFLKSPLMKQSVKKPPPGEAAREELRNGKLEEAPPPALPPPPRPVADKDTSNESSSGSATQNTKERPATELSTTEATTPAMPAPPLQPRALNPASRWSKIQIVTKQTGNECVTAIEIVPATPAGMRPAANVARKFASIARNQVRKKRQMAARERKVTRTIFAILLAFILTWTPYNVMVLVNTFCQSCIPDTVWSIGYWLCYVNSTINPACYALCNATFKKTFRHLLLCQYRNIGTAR
# Assay: human M4 muscarinic receptor positive allosteric modulators, primary screen, CHO-K1 cells, Fluo-8 calcium fluorescence (AID 624126)
# Settings: CHO-K1 hM4/Gqi5, Fluo-8 calcium fluorescence, ACh EC20; at 3 µM; hits give high values; 0% = ACh EC20, 100% = maximal ACh
row,SMILES,activation
1,O=[N+]([O-])c1ccc(N2CCN(S(=O)(=O)c3ccc4ccccc4c3)CC2)cc1NCc1ccco1,14% (inactive)
2,CCOC(=O)c1cc(C(C)C)sc1NC(=O)COC(=O)c1nccnc1N,17% (inactive)
3,CCOC(=O)CNC(=O)CSc1ccc2nnc(-c3cccnc3)n2n1,-1.25% (inactive)
4,O=C(NCc1cccnc1)C12CC3CC(CC(C3)C1)C2,-4.11% (inactive)
5,Cc1ccccc1OCC(=O)N(Cc1cccc(F)c1)C1CCS(=O)(=O)C1 (stereo unspecified),0.66% (inactive)
6,COc1ccc(-n2c(SCC(=O)NCc3ccco3)nnc2-c2c[nH]c3ccccc23)cc1,-1.54% (inactive)
7,COC(=O)CSc1nnc(NC(=O)CCc2ccccc2)s1,19.8% (active)
8,CC1=C(C(=O)N2CCOCC2)CC(CC(=O)NCc2cccc3ccccc23)C(=O)N1CCC1=CCCCC1 (stereo unspecified),0.96% (inactive)
9,COC(=O)[C@]12CCCCC=C1N(Cc1ccc3c(c1)OCO3)C(=O)[C@H](CC(=O)NCc1cccs1)C2,-4.76% (inactive)
10,O=C(CNC(=O)C12CC3CC(CC(C3)C1)C2)OCC(=O)N1CCCCC1,-2.08% (inactive)
11,CC(C)CCN1C(=O)c2ccc(C(=O)Nc3cccc(S(N)(=O)=O)c3)cc2C1=O,23.1% (active)
12,CC(=O)c1sc(N)nc1C,3.44% (inactive) and -1.75% (inactive)
13,Cc1ccc(S(=O)(=O)N2CCN(C(=O)COC(=O)c3c(C)cc(C)cc3C)CC2)c(C)c1,-3.37% (inactive)
14,COc1ccc(CC(=O)N2N=C(C)CC2(O)C(F)(F)F)cc1 (stereo unspecified),24% (active)
15,CCN1CCC2(CCN(Cc3cn[nH]c3-c3ccc(OC)c(F)c3)C2)C1 (stereo unspecified),16.5% (inactive)
16,CCn1cc(C(=O)NCCO)c(=O)c2cc(F)c(N3CCN(C)CC3)cc21,-4.27% (inactive)
17,CC1COc2ccccc2N1C(=O)c1cccnc1Cl (stereo unspecified),-13.4% (inactive)
18,COc1ccc(NC(=O)C(C)SCc2ccccc2)cc1 (stereo unspecified),0.44% (inactive)
19,O=C(CCNC(=O)c1ccccc1Cl)NN=Cc1ccco1,3.05% (inactive)
20,CC(NS(=O)(=O)c1ccc(OCC(=O)N2CCCC2)cc1)c1ccccc1 (stereo unspecified),1.05% (inactive)
21,CN(C(=O)COC(=O)c1cc(-c2ccco2)nc2ccccc12)C1CCS(=O)(=O)C1 (stereo unspecified),-1.7% (inactive)
22,Cc1ccc(NC(=O)c2cnc(SCC(=O)NCC3CCCO3)n(C)c2=O)cc1 (stereo unspecified),21.4% (inactive)
23,Cc1cccc(-c2c(NC(=O)c3ccco3)oc3ccc(Cl)cc3c2=O)c1,7.81% (inactive)

row,SMILES,activation
1,CC(C)Oc1ccc(C(=O)Nc2cc(=O)n(C)c(=O)n2C)cc1,5.54% (inactive)
2,CCOC(=O)[C@]12CCCC=C1N(Cc1ccc3c(c1)OCO3)C(=O)[C@H](CC(=O)N1CCN(C(=O)c3ccco3)CC1)C2,13.2% (inactive)
3,Cn1cc(CN2CCCCC2c2ccccn2)c(-c2ccc3c(c2)OCCO3)n1 (stereo unspecified),5.23% (inactive)
4,CC(C)NC(=O)N1Cc2cc(C(=O)NCC(F)(F)F)nc(-c3cccc(-c4cc5ccccc5o4)c3)c2[C@@H]1CCO,1.14% (inactive)
5,O=C(c1ccccc1)N1CCN(c2ccc([N+](=O)[O-])c(NCc3ccco3)c2)CC1,21.4% (active)
6,CCN(C(=O)COC(=O)c1ccc(COc2ccc3c(C)cc(=O)oc3c2)cc1)C1CCS(=O)(=O)C1 (stereo unspecified),-5.76% (inactive)
7,O=C(NC1CCCC1)C(c1ccc(N2CCOCC2)cc1)N(C(=O)c1ccco1)c1ccccc1F (stereo unspecified),-4.93% (inactive)
8,Nc1nnc(C2CCCC2)s1,-4.96% (inactive)
9,NCC(=O)c1cccc2ccc[n+]([O-])c12,17.3% (active)
10,CCc1noc(C)c1C(=O)N1CCCC(N2CCN(c3ccc(F)cc3)CC2)C1 (stereo unspecified),20% (active)
11,COc1cc2c(cc1OC)CN(C(C)C(=O)Nc1cccc(S(=O)(=O)N3CCOCC3)c1)CC2 (stereo unspecified),1.73% (inactive)
12,CCN(CC)S(=O)(=O)c1ccc2c3c(cccc13)C(=O)S2,-6.1% (inactive)
13,O=C(CSc1nnnn1-c1ccccc1)NCc1ccco1,-4.53% (inactive)
14,Cc1noc(NS(=O)(=O)c2ccc(NC(=O)c3oc4ccc(F)cc4c3C)cc2)c1C,-0.81% (inactive)
15,Cn1c(CCN2CCN(c3ccccn3)CC2)nc2cc(NS(=O)(=O)c3ccc(F)cc3)ccc21,-13.9% (inactive)
16,CC(C)(C)CC(=O)Nc1nnc(SCC(=O)NCc2cccs2)s1,-0.98% (inactive)
17,Cc1csc(SCC(=O)N(c2ccccc2)C(C)C)n1,1.05% (inactive)
18,COc1ccc2c(-c3ccccc3)cc(SCC(=O)N(C)C3CCS(=O)(=O)C3)nc2c1 (stereo unspecified),-1.12% (inactive)
19,CCc1ccccc1NC(=O)CCOc1ccccc1,-7.57% (inactive)
20,CCOC(=O)C1CCN(C(=O)/C=C/c2cc(OC)c(OC)c(OC)c2)CC1,0.77% (inactive)
21,COC(=O)c1ccc(CNC(=O)C2CCC(=O)N(Cc3ccccn3)C2)cc1 (stereo unspecified),13.8% (active)
22,CC(Sc1nnc2c(n1)C1CCC2(C)C1(C)C)C(=O)Nc1ccccc1 (stereo unspecified),-0.53% (inactive)
23,COc1ccc2nc(C)cc(Nc3cccc(C(=O)O)c3)c2c1,-1.48% (inactive)

row,SMILES,activation
1,Cc1cc(C)cc(C(=O)NC(=S)Nc2ccc3[nH]c(=O)[nH]c3c2)c1,5.23% (inactive)
2,C=CCOc1ccc(/C=N/n2cncn2)cc1OC,8.05% (inactive)
3,CN(Cc1ccccc1)C(=O)c1ccc(NC2=NC3CS(=O)(=O)CC3S2)cc1 (stereo unspecified),-4.53% (inactive)
4,COc1cc(C(=O)N2CCN(C3CCC(C)CC3)CC2)cc(OC)c1OC (stereo unspecified),-7.26% (inactive)
5,Cc1cc(C)c(S(=O)(=O)c2ccccc2)c(OC(=O)c2c(F)cccc2Cl)n1,1.34% (inactive)
6,O=C(CN1CCSCC1)N/N=C/c1ccc(F)cc1F,4.64% (inactive)
7,CCOc1ccc(S(=O)(=O)Nc2cccc(C(=O)NCC3(N4CCCCC4)CCCCC3)c2)cc1,-3.09% (inactive)
8,CCOCCCn1c(SCC(=O)Nc2cc(OC)ccc2OC)nc2ccccc2c1=O,-0.05% (inactive)
9,COc1ccc(CCNC(=O)COC(=O)c2cc(=O)c3ccccc3o2)cc1,26.3% (active)
10,Cc1c(C=O)c2ccccn2c1C(=O)c1ccncc1,30.8% (active)
11,CC(Nc1nc(C(F)(F)F)nc2ccccc12)c1cccs1 (stereo unspecified),-11.8% (inactive)
12,COC(=O)CSc1ncnc2c1cnn2-c1ccc(C)cc1C,1.46% (inactive)
13,O=C1c2cccc3cccc(c23)C(=O)N1c1cccc(O)c1,-10.1% (inactive)
14,Cc1ccc(S(=O)(=O)CCC(=O)OCc2ccccc2)cc1,1.2% (inactive)
15,COc1ccccc1-n1c(=S)[nH]c2c(sc(=S)n2-c2ccc(C)cc2C)c1=O,2.71% (inactive)
16,CCOc1ccc(NC(=O)CSc2nc3ccccc3c(=O)n2Cc2cccs2)cc1,-2.3% (inactive)
17,Cc1ccc(-n2ncc3c(Nc4cccc(C(=O)O)c4)ncnc32)cc1,29.6% (active)
18,CCc1nnc(NS(=O)(=O)c2ccc(NC(=O)c3cccc(OC(F)(F)C(F)F)c3)cc2)s1,13.1% (active)
19,O=C(CCN1C(=O)c2ccccc2C1=O)NCCCn1ccnc1,8.67% (inactive)
20,Cc1ccc(C(=O)CN2C(=O)NC3(CCc4ccccc43)C2=O)c(C)c1 (stereo unspecified),-0.51% (inactive)
21,COCCCNC(=O)Cn1cc(/C=C(\C#N)C(=O)N2CCN(c3ccccc3)CC2)c2ccccc21,6.26% (inactive)
22,CC(Oc1ccccc1)C(=O)Nc1c2c(nn1-c1ccccc1)CS(=O)C2 (stereo unspecified),-0.93% (inactive)
23,COc1ccc(C(=O)N/N=C2\CCS(=O)(=O)c3ccc(F)cc32)cc1OC,2.71% (inactive)

row,SMILES,activation
1,CC(C)c1cccc(C(C)C)c1Nc1cn[nH]c1,28.5% (active)
2,CCCc1cc(=O)[nH]c(SCC(=O)N2CCN(S(=O)(=O)c3ccc(C)cc3C)CC2)n1,-1.77% (inactive)
3,CC(C)Oc1ccccc1C(=O)NC(CO)C(=O)O (stereo unspecified),7.23% (inactive)
4,CC1=NN(C(=O)CCc2ccccc2O)C(O)(C(F)(F)F)C1 (stereo unspecified),5.29% (inactive)
5,CC1CN(CCCOc2ccccc2-c2ccccc2)CC(C)O1 (stereo unspecified),-4.17% (inactive)
6,Cc1ccccc1CCNC(=O)C1CCC(=O)N(Cc2ccc(Cl)cc2)C1 (stereo unspecified),-4.94% (inactive)
7,Cc1ccn2cc(-c3nonc3C)cc2c1,3.14% (inactive)
8,OCCCNc1nccc(-c2cc(Nc3cccc(Cl)c3)ncn2)n1,4.57% (inactive)
9,Cc1cccc(N(C(=O)c2ccc(CN3CCOCC3)o2)C(C(=O)NC2CCCCC2)c2ccc(F)cc2)c1 (stereo unspecified),15.7% (active)
10,NS(=O)(=O)c1cccnc1Nc1cccc(Cl)c1,24.9% (active)
11,Cc1cc(C)cc(N)c1,-1.71% (inactive)
12,O=C(O)CCn1cc(/C=C/C(=O)c2ccc(Cl)cc2)c(-c2cccc(Br)c2)n1,-5.08% (inactive)
13,Cc1c(-c2cccc(Cl)c2)nc2ccccc2c1C(=O)OCC(=O)N(C)C1CCS(=O)(=O)C1 (stereo unspecified),22.5% (active)
14,Cc1nc(CN2CCN(C(=O)CCc3nnc(Cc4c[nH]c5ccccc45)o3)CC2)cs1,-5.85% (inactive)
15,CC(C)(C)C(=O)Nc1ccc(-c2cn3cccnc3n2)cc1,1.07% (inactive)
16,CCCCN1C(=O)C(CC(=O)NCc2cccs2)CC(C(=O)N2CCCCCC2)=C1C (stereo unspecified),0.62% (inactive)
17,CCOC(=O)c1cnc2ccc(F)cc2c1Nc1ccc2c(c1)OCCO2,27.1% (active)
18,O=C(Nc1ccc(F)cc1)C1CCCN(S(=O)(=O)c2ccc(-n3cnnn3)cc2)C1 (stereo unspecified),8% (inactive)
19,CNCC(O)CN1CCN(c2ccccc2OC)CC1 (stereo unspecified),19.7% (active)
20,COc1ccccc1N1CCN(Cc2cc(OC)c3c(c2)OCO3)CC1,-6.02% (inactive)
21,COCCNc1ncnc2c1ncn2[C@H]1CN(Cc2ccc(OC)cc2)C[C@@H](CO)O1,16.3% (active)
22,Cc1nc2sc(C(=O)c3ccccc3)c(N)c2c2c1CCCC2,63% (active)
